Screening data: PubChem BioAssay, ICCB-Longwood Screening Facility, Harvard Medical School
The full list was thinned out, with hits kept by preference.
HCMV UL50-53 inh: disrupts HCMV UL50-UL53 complex binding. HTRF UL50-UL53 interaction, normalized percent inhibition. inhibition, % (concentration not given with the values). 190,000 tested, 0.15% active. AID 1918969; in the data active = inhibition above about 27%, passing the limit was not always enough
Sa helicase inh: blocks Staphylococcus aureus DNA helicase; purified S. aureus helicase, fluorescence unwinding assay; inhibition, % (no concentration beside the values); 120,000 tested, 0.05% active; AID 485395; in the data active = inhibition above about 25%, passing the limit was not always enough;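 also: 0% = mean of negative control wells and 100% = mean of positive control wells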
Sa growth 42C: inhibitors of Staphylococcus aureus growth at 42 °C; S. aureus RN4220 growth, OD600, 20 h; hits give low values; relative growth, % (test concentration not listed); 170,000 tested, 0.53% active;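 active = relative growth at most 50% at the other temperature and 20+ points below 30 °C, or under 10% at both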
* hit, by the source's call; x = no result shown.

SMILES	HCMV UL50-53 inh	Sa helicase inh	Sa growth 42C
CCOc1ccc(CCNC(=O)Cn2sc3nc(C)cc(C)c3c2=O)cc1	-5.5	24.0	6.2*
O=C(O)[C@H]1/C(=C/CO)O[C@@H]2CC(=O)N21	-47.9	x	14.7*
CCN1CCN(C(=O)NC(C(=O)N[C@@H]2C(=O)N3[C@@H]2SC(C)(C)[C@@H]3C(=O)O)c2ccccc2)C(=O)C1=O (some centres undefined)	16.4	x	-0.3*
Cc1nc2c(C(=O)NCCc3ccc(Cl)cc3)c[nH]n2c(=O)c1Cc1ccccc1F	-32.7	x	1.1*
COc1cc(/C=N/NC(=O)c2cc(-c3cccn3C)n[nH]2)cc(OC)c1OC	-62.0	32.0	-0.2*
CC(C)Cn1c(=S)[nH]c2scc(-c3cccs3)c2c1=O	-24.5	9.0	8.9*
NS(=O)(=O)c1ccc2c3c(cccc13)C(=O)N2	-69.6	15.0	x
O=C1CC(c2ccc(Cl)cc2)C2=C(CC(c3cccs3)CC2=O)N1 (centres undefined)	x	9.0	104.7
Nc1ncnc2nc(SCc3nc4ccccc4n3Cc3ccccc3)[nH]c12	-12.1	7.0	94.2
Cc1ccc(-n2nc(N3CCN(C(=O)C(C)N4C(=O)COc5ccccc54)CC3)ccc2=O)cc1C (centres undefined)	-47.7	x	x
COc1ccc(NC(=O)Nc2ccccn2)cc1	x	6.0	94.3
CCS(=O)(=O)c1nnnn1-c1ccccc1	6.6	-3.0	0.1*
CC(=O)Nc1ccc(S(=O)(=O)N2CCC(C)CC2)cc1	-14.3	4.0	123.3
CCOC(=O)CC1=CC(=O)N(CC(=O)Nc2ccc3c(c2)OCCO3)c2cc(C)c(C)cc2N1	-33.0	x	x
CC(C(=O)Nc1cccc(N=Cc2c(O)ccc3ccccc23)c1)c1ccccc1 (centres undefined)	-6.8	x	x
CC1(C)Cc2cccc(Oc3nnnn3-c3ccccc3)c2O1	11.6	2.0	93.0
Cc1nn(-c2ccccc2)c2nc(N)c(C#N)c(-c3ccco3)c12	-43.0	11.0	89.7
O=C(NCC1CCCO1)c1cc(-c2ccccc2)c(N2CCCCC2)s1 (centres undefined)	35.4*	x	x
Cc1ccc(O)c(-c2cc(C(F)(F)F)no2)c1	-12.7	6.0	0.2*
CCOc1cc(C2C(C(=O)OCCSCC)=C(C)NC3=C2C(=O)CCC3)cc(Br)c1O (centres undefined)	9.6	x	x
CCOc1cc(C=C2C(=O)N(C)C(=O)N(C)C2=O)ccc1OCCOc1ccc(C)cc1	61.4*	x	x
Cc1nnc(N2CCC(C(=O)NCc3cccnc3)CC2)c2nn(-c3ccc(Cl)cc3)c(C)c12	12.6	x	x
O=C(N/N=C/c1ccccc1)c1cc(-c2ccccc2)n[nH]1	-5.1	16.0	94.4
CON=C(C(=O)NC1C(=O)N2C(C(=O)OCOC(=O)C(C)(C)C)=C(C=Cc3scnc3C)CS[C@H]12)c1csc(N)n1 (some centres undefined)	-28.0	x	x
Cc1nc2c(C(=O)NCCC(C)C)c[nH]n2c(=O)c1Cl	x	8.0	101.4
SMILES	HCMV UL50-53 inh	Sa helicase inh	Sa growth 42C
COc1ccccc1C(=O)N1CCN2C(=O)[C@@H]3CSCN3C(=O)[C@H]2C1	-6.7	x	x
Cc1cc2c(CCl)cc(=O)oc2cc1C(C)C	-2.6	-5.0	91.8
CC1CCc2c(N3CCC(O)CC3)c(F)cc3c(=O)c(C(=O)O)cn1c23 (centres undefined)	-34.6	x	-1.0*
O=CN/N=C/c1c(O)ccc2ccccc12	-16.6	-67.0	111.9
Cc1ccc(C(=O)OC2=C(c3ccccc3)C(=O)c3ccccc3C2=O)cc1	x	9.0	77.7
CCS(=O)(=O)c1ncc(Cl)c(C(=O)Nc2ccc(S(=O)(=O)N(C)c3ccccc3)cc2)n1	-21.2	x	89.0
Cc1cc2oc(=O)cc(Cn3ccsc3=N)c2cc1C(C)C	-17.0	6.0	49.6*
O=C(O)CSc1nnc(NC2CCCCC2)s1	0.5	5.0	77.3
NC(C(=O)N[C@@H]1C(=O)N2C(C(=O)O)=C(Cl)CS[C@H]12)c1ccccc1 (some centres undefined)	-16.5	x	x
COc1ccc(CN2CC(=O)N(c3ccc(Br)cc3)[C@@H]3CS(=O)(=O)C[C@@H]32)cc1	-5.6	x	x
COc1ccc(-c2noc(N3CCCC(C(=O)N4CCC(Cc5ccccc5)CC4)C3)n2)cc1 (centres undefined)	-7.6	x	x
CCn1c(=O)c2ccccc2n2c(=S)[nH]nc12	5.5	-8.0	90.2
Nc1ccc2c3c(cccc13)C(=O)C=C2	56.8*	-127.0	103.4
CCOC(=O)c1c(C)n(-c2ccccc2)c2c1cc(OC(=O)c1ccccc1F)c1ccccc12	-18.3	x	x
O=C(CSc1nnc(N2C(=O)c3ccccc3C2=O)s1)NC1CC1	-8.1	7.0	98.4
CC(C)c1ccc(-c2ccc(SCc3nc(-c4ccc5c(c4)OCO5)no3)nn2)cc1	-12.2	x	x
CCNc1nc(SCc2ccc(Cl)cc2)nc2sc3c(c12)CCN(C)C3	20.9	x	10.0*
Cc1cccc(-c2nc3scc(CCNC(=O)C(C)(C)C)n3n2)c1	-20.2	-2.0	106.7
CCCCS(=O)(=O)c1oc(-c2ccc(F)cc2)nc1S(=O)(=O)c1ccccc1	11.0	x	1.6*
N/C(Cc1nc2ccccc2s1)=N\O	51.8*	x	82.7
N[C@@H](C(=O)N[C@@H]1C(=O)N2C(C(=O)O)=C(CSc3cn[nH]n3)CS[C@H]12)c1ccc(O)cc1 (tested in a mixture with another compound)	x	x	27.4*
CCCCN(CC)c1ncnc2sc3c(c12)CCC3	-14.2	2.0	79.5
CSc1nnc(-c2ccc(C(C)(C)C)cc2)n1Cc1ccco1	-5.4	x	85.5
CCOC(=O)CN1C(=O)/C(=C\c2ccc(OC)c(Br)c2)Sc2ccccc21	x	5.0	79.7
COc1c(N2CCNC(C)C2)c(F)cc2c(=O)c(C(=O)O)cn(C3CC3)c12 (centres undefined)	-30.4	x	-0.9*
SMILES	HCMV UL50-53 inh	Sa helicase inh	Sa growth 42C
Cc1ccc(N(c2ccc(C)cc2)c2cccnc2)cc1	-14.6	7.0	5.5*
CCN1CCN(C(=O)NC(C(=O)NC2C(=O)N3C2SC(C)(C)C3C(=O)O)c2ccccc2)C(=O)C1=O (centres undefined)	-14.0	x	x
CN(Cn1nc2sc3ccccc3n2c1=S)C1CCCCC1	-10.4	-13.0	54.4
O=C(O)c1ccc(O)c(SCN2CCCCC2)c1	-5.8	-3.0	4.1*
CCN(c1ccccc1)S(=O)(=O)c1ccc(NC(=O)c2nc(S(C)(=O)=O)ncc2Cl)cc1	-0.4	x	-1.4*
Cc1cccc(NC(=S)NC2CCCC2)c1	2.2	-6.0	120.9
C[n+]1cc(C(=O)NCC[N+](C)(C)Cc2ccccc2)ccc1/C=N/O	x	11.0	94.4
Cc1onc(-c2ccccc2Cl)c1C(=O)N[C@@H]1C(=O)N2[C@@H]1SC(C)(C)[C@@H]2C(=O)O	-13.2	x	0.0*
COc1ccc(-n2nc3c(c2NC(=O)c2ccc(S(=O)(=O)N4CCCCC4)cc2)CSC3)cc1	31.6	x	x
CC1(C)S[C@@H]2C(N3C(=O)[C@@H](c4ccccc4)NC3(C)C)C(=O)N2[C@H]1C(=O)O (some centres undefined)	-15.1	x	-0.3*
CCS(=O)(=O)c1oc(-c2ccc(F)cc2)nc1S(=O)(=O)c1ccc(Br)cc1	-18.6	x	84.6
Cc1ccc(C)c(-c2nnc(NC(=O)c3ccccc3S(C)(=O)=O)o2)c1	-30.0	6.0	2.0*
CC1CCN(S(=O)(=O)c2ccc(NC(=O)Nc3ccccc3)cc2)CC1	-11.6	2.0	31.5*
CCc1ccc(NC(=O)NCCn2c(-c3ccc(F)cc3)nc3cccnc32)cc1	-10.3	x	x
O=C(O)C(Cc1ccccc1)N1C(=O)/C(=C/C=C/c2ccco2)SC1=S (centres undefined)	70.5*	-3.0	28.9
Cc1ccccc1Cc1c(C)nc2c(-c3ccccc3)c(C)[nH]n2c1=O	-6.4	x	0.5*
CSc1ccc(S(=O)(=O)N(C)C)cc1	-2.5	0.0	108.0
CCCC(=O)Nc1nc(-c2cc3ccccc3oc2=O)cs1	10.8	-5.0	x
COc1ccc2[nH]c3c(=O)n(CCCC(=O)NCc4ccco4)c(=S)[nH]c3c2c1	-12.6	-20.0	101.3
C=CCn1c(O)c(N=O)c2ccccc21	-89.0	6.0	76.5
Cc1cc(C)nc(NC(c2ccc(Cl)cc2)c2cc(C)sc2NC(=O)c2ccccc2)n1 (centres undefined)	-12.9	x	x
CCOC(=O)c1nc2c(o1)NC(N)=C(C#N)C2c1ccc(Cl)cc1 (centres undefined)	-8.1	11.0	106.7
N#C/C(=C\c1ccc(C(F)(F)F)cc1)c1cccs1	1.3	x	99.1
